Laboratory results as given in PubChem BioAssay (NCI).
Compounds without any hit were thinned out: in the full panel of roughly 83,000, 20% have a hit.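 A percent growth of 40 corresponds to 60% growth inhibition; 0 means no net growth; -100 means all cells died. Active threshold: below 10.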 A number with no mark means an inactive call. Calls of active or inactive are those of the source.

Legend:
Test in all cases: NCI-60 one-dose screen, 48 h (100 = growth as untreated, 0 = no growth, -100 = all killed)
Conditions in all cases: 10 µM unless noted
SR leukemia = system: SR leukemia
RPMI-8226 leukemia = system: RPMI-8226 leukemia
OVCAR-8 ovarian = system: OVCAR-8 ovarian
OVCAR-5 ovarian = system: OVCAR-5 ovarian
OVCAR-4 ovarian = system: OVCAR-4 ovarian
SK-OV-3 ovarian = system: SK-OV-3 ovarian
IGROV1 ovarian = system: IGROV1 ovarian
OVCAR-3 ovarian = system: OVCAR-3 ovarian
HS 578T breast = system: HS 578T breast
NCI/ADR-RES ovarian = system: NCI/ADR-RES ovarian

| Compound | growth (SR leukemia) | growth (RPMI-8226 leukemia) | growth (OVCAR-8 ovarian) | growth (OVCAR-5 ovarian) | growth (OVCAR-4 ovarian) | growth (SK-OV-3 ovarian) | growth (IGROV1 ovarian) | growth (OVCAR-3 ovarian) | growth (HS 578T breast) | growth (NCI/ADR-RES ovarian) |
| --- | --- | --- | --- | --- | --- | --- | --- | --- | --- | --- |
| CC1COCC(C)N1C1=C(Cl)C(=O)c2ccccc2C1=O (stereo not given) | 41.6% | 52.5% | 47.4% | 106% | -4.76% (active) | 95.9% | 50.4% | 46.1% | 100% | 76.8% |
| N#C/C(=C\c1ccc(Br)cc1)c1cc2ccccc2[nH]1 | 81.2% | 78.9% | 96.8% | 93.9% | 112% | 81% | 91.4% | 107% | 98.4% | 98.7% |
| O=C1NC(=Nc2ccc(O)cc2)S/C1=C\c1cccs1 | 11.6% | 2.94% (active) | 48.5% | 84.5% | 48.8% | 62.6% | 38.5% | 8.01% (active) | 32.6% | 32.1% |
| CC(=O)c1c(Nc2ccc(F)c(F)c2F)[nH]c2c(F)cc(F)cc2c1=O | 8.21% (active) | -10.6% (active) | 5.38% (active) | 12.8% | 12.1% | -4.26% (active) | 16.2% | 7.99% (active) | 4.13% (active) | 1.67% (active) |
| CCN1C(=O)N(CC)C2C1NN=c1s/c(=C3\C(=O)N(CCc4ccccc4)c4ccccc43)c(=O)n12 (stereo not given) | 10.7% | 8.77% (active) | 13.5% | 20.6% | 38.3% | 32.3% | 18.9% | -16.9% (active) | 5.14% (active) | -9.34% (active) |
| CN1CCN(Cc2ccc(NC(=O)c3cncc(C#Cc4cncc5ncccc45)c3)cc2C(F)(F)F)CC1 | -37.7% (active) | 9.58% (active) | 28.1% | 25.2% | 17.3% | -3.03% (active) | 1.13% (active) | 36.3% | -5.88% (active) | 30.9% |
| CC(C)CCC[C@@H](C)C1CCC2C3CCC4=C/C(=N/OCCN(C)C)CC[C@]4(C)C3CC[C@@]21C (stereo not given in full) | 62.2% | 78.4% | 104% | 83.9% | 88.5% | 93.8% | 48.9% | 89.5% | 83.8% | 89.6% |
| CC/C=C1/C(=O)C=C[C@@H]1C/C=C\CCCC(=O)OC | 4.16% (active) | -5.45% (active) | 25.7% | 112% | 96.9% | 117% | 105% | 51.4% | 43% | 57.7% |
| CCOC(=O)/C=C/c1c(C)[nH]c(=O)[nH]c1=O | 69.6% | 110% | 83.2% | 71.8% | 97.5% | 99.4% | 112% | 118% | 105% | 81.9% |
| CCOC(=O)c1c(NC(=O)c2ccc(C(C)(C)C)cc2)sc2cc(O)ccc12 | 87.9% | 104% | 92.7% | 104% | 104% | 109% | 80.8% | 110% | 105% | 89.2% |
| CCCCCCC(CCCC)COC(=O)c1ccc(Cl)cc1 (stereo not given) | 99.1% | 108% | 109% | 115% | 99.4% | 107% | 111% | 114% | 109% | 115% |
| CN(C)c1ccc(/C=C/C(=O)c2ccc(Nc3nc(Nc4ccc(F)cc4)nc(Nc4ccc(Cl)cc4)n3)cc2)cc1 | 4.77% (active) | 30.5% | 48.8% | 74.2% | 76.5% | 108% | 72.4% | 89.2% | 77.2% | 66.4% |
| Cn1cc(-c2csc(-c3cn(C(=O)OC(C)(C)C)c4ccccc34)n2)c2ccnc(Cl)c21 | 26% | 68.7% | 48.2% | 51.3% | 9.63% (active) | 71.3% | 69.5% | 61.3% | 66.1% | 60% |
| C=C(C)[C@@H]1CC[C@]2(CO)CC[C@]3(C)[C@H](CC[C@@H]4[C@@]5(C)CCC(NCCc6ccc(O)cc6)C(C)(C)[C@@H]5CC[C@]43C)[C@@H]12 (stereo not given in full) | -46.8% (active) | -53.5% (active) | -79.4% (active) | -72.4% (active) | -89.3% (active) | 75.8% | -85.5% (active) | -95% (active) | -54.5% (active) | -71% (active) |
| CN1CCN(C(=O)c2cc(-c3ccc4ncnc(N5CCc6cc(F)c(Cl)cc65)c4c3)cnc2N)CC1 | 14.7% | -25.7% (active) | 10.3% | 9.22% (active) | -12.7% (active) | 10.9% | -33.4% (active) | -42.8% (active) | -17.2% (active) | 8.74% (active) |
| CCn1c2ccc(O)cc2c2c(C)c3c[n+](C(C)C)ccc3c(C)c21 | 11.9% | 27.8% | 37.6% | 83.6% | 43.2% | 89.8% | 50.8% | 19.5% | 34.8% | 66.5% |
| Cc1nc2sc(C(=O)Nc3ccc(Cl)cc3)c(N)c2cc1C(O)c1ccccc1 (stereo not given) | 11% | 15.5% | 49.7% | 59.6% | 64.9% | 51.3% | 53.9% | 5.14% (active) | 26.8% | 25.8% |
| c1ccc(CCc2ccccc2-c2cc(-c3ccccc3)on2)cc1 | 75.7% | 83.5% | 103% | 89.9% | 77.2% | 83.1% | 66.4% | 96% | 89.4% | 98.3% |
| O=C(NCc1ccc2c(c1)OCO2)NCC1CCCC(CNC(=O)NCc2ccc3c(c2)OCO3)C1 (stereo not given) | 95.2% | 102% | 100% | 108% | 96.1% | 99.1% | 106% | 108% | 97.1% | 104% |
| CCOC(=O)c1c(C)nc2ccccc2c1/C=C/c1ccc(OC)cc1 | 56.6% | 41.8% | 57.6% | 89.1% | 54.6% | 76.1% | 66% | 73.9% | 81.6% | 31.2% |
| CCCn1c(=S)sc2c1nc(C)n1c(Nc3ccccc3)nnc21 | 61.4% | 45.9% | 71.3% | 107% | 42.8% | 89.2% | 80.3% | 61.5% | 97.4% | 85.4% |
| O=C(O)c1cn(C2CC2)c2cc(N3CCN(C(=O)N/N=C/c4ccccc4)CC3)c(F)cc2c1=O | 54.4% | 104% | 96.3% | 110% | 102% | 95.8% | 102% | 102% | 105% | 97.4% |
| CS(=O)(=O)Nc1cncc(-c2ccc3ncnc(Nc4ccc(F)c(Cl)c4)c3c2)c1 | 23.3% | 15.7% | 47.1% | 33.3% | 63.4% | -0.027% (active) | -17.2% (active) | 22.1% | 3.01% (active) | 84% |
| CC(C)CSc1oc(-c2ccccc2)nc1S(=O)(=O)c1ccccc1 | 91.7% | 85.9% | 94.7% | 110% | 86.6% | 87% | 94.5% | 97.2% | 96.6% | 82.2% |
| COc1cc2c(cc1O)[C@@]1(C)[C@H](c3ccccc3Br)OC(=O)N1CC2 | 86.6% | 67.1% | 88.2% | 121% | 76.6% | 107% | 111% | 94.1% | 97.9% | 83.8% |
| C[C@H]1[C@H](C)CC[C@]2(C(=O)O)CC[C@]3(C)C(=CC[C@@H]4[C@@]5(C)C[C@@H](Cc6cn([C@@H]7O[C@H](CO)[C@@H](O)[C@H](O)[C@H]7O)nn6)[C@H](O)C(C)(C)[C@@H]5CC[C@]43C)[C@H]12 | 105% | 98.3% | 97.8% | 97.2% | 91.7% | 88.5% | 107% | 107% | 103% | 106% |
